Data published in PubChem BioAssay AID1259421 (Broad Institute, 2018).
Several values for one entry are separate records, joined by “and”; a condition that tells them apart may be missing. Equal entries are not always repeated. The campaign covered roughly 6,400 compounds. About 610 (9.5%) were called active. Cut-off read from the data, not from the text of the source: active = activity change below about -70%; inconclusive = no clear call, values can overlap the other calls; inactive = above that. The list comes from a sample in which actives are over-represented; it also holds similar structures and randomly drawn compounds. A structure can be active in one record and inactive in another.

assay: Toxoplasma gondii ME49Luc growth in HeLa cells, luciferase, no IFN-y, primary screen (AID 1259421); details: T. gondii ME49Luc in HeLa, 72 h, stronger effect = lower value, concentration not given here

SMILES	activity change, negative = inhibition
CC(C)NC[C@@H](O)c1ccc(NS(C)(=O)=O)cc1	2.38% (inactive)
Nc1nc(N)c([NH2+][O-])c(OCC2CCCCC2)n1	6.35% (inactive)
CC(=O)O[C@]1(C(C)=O)CCC2C3C=C(Cl)C4=CC(=O)[C@@H]5C[C@@H]5[C@]4(C)C3CC[C@@]21C (stereo partly specified)	11.3% (inactive)
CC(C)n1nnc2cc(C(=O)O)ccc21	9.2% (inactive) and 12.9% (inactive)
CC(=O)O[C@]1(C(C)=O)CCC2C3C[C@H](C)C4=CC(=O)CC[C@]4(C)C3CC[C@@]21C (stereo partly specified)	15% (inactive)
Cc1oncc1C(=O)Nc1ccc(C(F)(F)F)cc1	165% (inactive) and 187% (inactive)
OCC1OC(n2cnc3c(NC4CCCC4)ncnc32)C(O)C1O (stereo unspecified)	1.64% (inactive)
CO[C@H]1C=CO[C@@]2(C)Oc3c(C)c(O)c4c(O)c(c5c(nc6cc(C)ccn65)c4c3C2=O)NC(=O)/C(C)=C\C=C[C@H](C)[C@H](O)[C@@H](C)[C@@H](O)[C@@H](C)[C@H](OC(C)=O)[C@@H]1C	-17.3% (inactive)
C[C@@H](NCCCc1cccc(C(F)(F)F)c1)c1cccc2ccccc12	58.2% (inactive)
CC(=O)NC(C(=O)O)C(C)(C)S[NH2+][O-] (stereo unspecified)	16% (inactive)
CCc1cn([C@H]2C[C@H](O)[C@@H](CO)O2)c(=O)[nH]c1=O	13.9% (inactive)
COC(=O)C1=C(C)NC(C)=C(C(=O)OCCN(C)Cc2ccccc2)C1c1cccc([N+](=O)[O-])c1 (stereo unspecified)	31.7% (inactive) and 1.2% (inactive)
COc1cccc(OC)c1-c1cc(C(=O)NC2(C(=O)O)C3CC4CC(C3)CC2C4)nn1-c1ccc(C(=O)N(C)CCCN(C)C)cc1C(C)C (stereo unspecified)	-1.72% (inactive)
CCOc1ccc(Cc2nccc3cc(OCC)c(OCC)cc23)cc1OCC	-67.8% (inactive) and -79.8% (active)
CC(=O)[C@@]1(O)CCC2C3CCC4=CC(=O)CC[C@]4(C)C3CC[C@@]21C (stereo partly specified)	6.92% (inactive) and 3.13% (inactive)
C=C1/C(=C/C=C2/CCC[C@]3(C)[C@@H]([C@H](C)CCCC(C)C)CC[C@@H]23)C[C@@H](O)C[C@@H]1O	-75.5% (active)
O=C(CCc1ccc(O)cc1)c1c(O)cc(O)cc1O[C@@H]1O[C@H](CO)[C@@H](O)[C@H](O)[C@@H]1O	6% (inactive)
O=c1[nH]c(=O)n([C@H]2CC(O)[C@@H](CO)O2)cc1/C=C/Br (stereo partly specified)	8.12% (inactive)
CC(=O)CC(=O)O	-0.799% (inactive)
CC(=O)OCC(=O)[C@@]1(O)CCC2C3CCC4=CC(=O)CC[C@]4(C)C3C(=O)C[C@@]21C (stereo partly specified)	-24.8% (inactive)
CC(=O)NC(Cc1ccccc1)C(=O)O (stereo unspecified)	20.2% (inactive)
CC/C(=C(/c1ccccc1)c1ccc(OCCN(C)C)cc1)c1ccccc1	-72.4% (active)
O=C(O)CN1C(=O)c2cccc3cccc(c23)C1=O	4.44% (inactive) and 1.05% (inactive)
CC(=O)OCC(=O)[C@@]12OC(C)(C)O[C@@H]1CC1C3C[C@H](F)C4=CC(=O)C=C[C@]4(C)[C@@]3(F)[C@@H](O)C[C@@]12C (stereo partly specified)	8.91% (inactive) and 0.0222% (inactive)
NC(N)=Nc1nc(CSCC/C(N)=N\S(N)(=O)=O)cs1	15.8% (inactive) and 7.35% (inactive)
Cc1cc(C)cc(C(=O)N(C)[C@H](Cc2ccc(-c3ccccc3)cc2)C(=O)N[C@@H](Cc2c[nH]c3ccccc23)C(=O)O)c1	13% (inactive)

SMILES	activity change, negative = inhibition
O=C1c2cccc(O)c2C(=O)c2c(O)cc(CO)cc21	-11.5% (inactive)
CN(C)CCCCC(=O)Nc1ccc(NC(=S)NC(=O)c2ccc(C(C)(C)C)cc2)cc1	78.2% (inactive)
Oc1c(I)cc(I)c2cccnc12	-8.85% (inactive) and -77.3% (active)
CCC(C)(C)C(=O)O	9.3% (inactive)
CC[C@@H]1C(=O)N(C)c2cnc(Nc3ccc(C(=O)NC4CCN(C)CC4)cc3OC)nc2N1C1CCCC1	-62.8% (inactive)
O=C(O)CCCc1c[nH]c2ccccc12	16.7% (inactive)
COc1ccc(CN(CCN(C)C)c2ccccn2)cc1	18% (inactive) and 6.75% (inactive)
CC(C)CCCC(C)[C@H]1CCC2C3C(=O)C=C4C[C@@H](O)CC[C@]4(C)C3CC[C@@]21C (stereo partly specified)	-7.52% (inactive)
COc1ccc(-c2coc3cc(O)ccc3c2=O)c(OC)c1	11.6% (inactive)
COc1cccc(NC(=O)/C=C/c2ccc(Cl)cc2)c1	290% (inactive) and 329% (inactive)
COc1ccc(-c2oc3ccccc3c(=O)c2O)cc1OC	17.9% (inactive)
CCOC(CN1CCN(CC(C)C(=O)c2ccccc2)CC1)c1ccccc1 (stereo unspecified)	31.9% (inactive)
COc1ccccc1N1CCN(CC2CN3C(=O)N(C)c4ccccc4C3=N2)CC1 (stereo unspecified)	1.95% (inactive)
NC1=NCN([C@H]2C[C@@H](O)[C@@H](CO)O2)C(=O)N1	13.9% (inactive)
Cn1cnc(-c2cc3nccc(Oc4ccc(NC(=S)NC(=O)Cc5ccccc5)cc4F)c3s2)c1	28.8% (inactive)
CC1CN(CCCn2c3ccccc3c3ccccc32)CC(C)N1 (stereo unspecified)	-30.6% (inactive)
C[C@H]1O[C@@H](O[C@H]2[C@@H](O)C[C@H](O[C@H]3[C@@H](O)C[C@H](O[C@H]4CC[C@]5(C)C6C[C@@H](O)[C@]7(C)[C@@H](C8=CC(=O)OC8)CC[C@]7(O)C6CC[C@@H]5C4)O[C@@H]3C)O[C@@H]2C)C[C@H](O)[C@@H]1O (stereo partly specified)	-76.7% (active) and -101% (active)
C#Cc1cccc(Nc2ncnc3cc(OCCOC)c(OCCOC)cc23)c1	-1.64% (inactive) and -10.5% (inactive)
C[C@@H]1CC[C@]2(C(=O)O)CC[C@]3(C)C(=CCC4[C@@]5(C)CC[C@H](O)C(C)(C)C5CC[C@]43C)C2[C@H]1C (stereo partly specified)	8.22% (inactive)
C/C(=N\NC(=O)[C@@H]1C(=O)NC[C@H]1c1ccccc1)c1cccc(Br)c1	1.33% (inactive)
CCCCC[C@H](O)/C=C/C=C\C/C=C\C/C=C\CCCC(=O)O	-37.7% (inactive)
CC(C)(O)CC[C@@H](O)[C@](C)(O)C1CC[C@@]2(O)C3=CC(=O)C4C[C@@H](O)[C@@H](O)C[C@]4(C)C3CC[C@]12C (stereo partly specified)	12.6% (inactive)
CCOC(=O)Nc1c[n+](N2CCOCC2)no1	8.47% (inactive)
CCN(CC)Cc1ccc2cc(COC(=O)Nc3ccc(C(=O)NO)cc3)ccc2c1	-81.2% (active)
CC(=O)SCCC(=O)N1C(C)CCCC1C(=O)O (stereo unspecified)	20.2% (inactive)
Cc1c(Cn2ccnc2)c2ccccc2n1CCC(=O)O	13% (inactive)

SMILES	activity change, negative = inhibition
CC(C)N1CCN(c2ccc(C(=O)c3c(-c4ccc(O)cc4)sc4cc(O)ccc34)cc2)CC1	-3.21% (inactive) and -13.9% (inactive)
Cc1ccc(C(=O)c2cc(O)c(O)c([N+](=O)[O-])c2)cc1	-80% (active) and 2.13% (inactive)
O=C(O)CC(O)(CC(=O)[O][Bi]1[O]C(=O)CC(O)(CC(=O)O)C(=O)[O]1)C(=O)O (stereo unspecified)	22.8% (inactive)
CCCOc1ccc(Br)cc1-c1cc(-c2ccc(Cl)cc2)[nH]c1-c1ccncc1	-7.79% (inactive)
Cc1c(N)cccc1Cn1ccc(OCCc2cccs2)cc1=O	1.77% (inactive)
C[C@H]1[C@H](OC(=O)CCC(=O)O)O[C@@H]2O[C@@]3(C)CC[C@H]4[C@H](C)CC[C@@H]1[C@@]24OO3	-80.6% (active)
CN(C)[C@@H](CCOc1cccc2ccccc12)c1ccccc1	16.9% (inactive)
O=c1[nH]cnc2c1cnn2[C@@H]1O[C@H](CO)[C@H](O)C1O (stereo partly specified)	19.3% (inactive)
COc1cc([C@@H]2c3cc4c(cc3C(OC3O[C@@H]5COC(C)O[C@H]5[C@H](O)[C@H]3O)C3COC(=O)[C@@H]32)OCO4)cc(OC)c1O (stereo partly specified)	-0.506% (inactive)
COc1cccc(-c2ccc([C@@H](Oc3cc(-c4ccc(C[C@H](N)C(=O)O)cc4)nc(N)n3)C(F)(F)F)cc2)c1	21.9% (inactive)
CCCCC/C=C\C/C=C\C/C=C\CCCCCCC(=O)O	4.57% (inactive)
N[C@@H](CCC(=O)N[C@@H](CS[NH2+][O-])C(=O)NCC(=O)O)C(=O)O	15.6% (inactive)
NC(=O)CCCCn1ccc(NC(N)=NCC(F)(F)F)n1	4.57% (inactive) and 3.01% (inactive)
C[C@@H]1CC[C@H]2[C@@H](C)C(O)O[C@@H]3O[C@]4(C)CC[C@@H]1[C@]32OO4 (stereo partly specified)	-85.4% (active)
CC(=O)Nc1ccc(S(=O)(=O)Nc2onc(C)c2C)cc1	6.51% (inactive)
CCCCC(=O)O[C@]1(C(=O)CO)CCC2C3CCC4=CC(=O)CC[C@]4(C)C3[C@@H](O)C[C@@]21C (stereo partly specified)	0.149% (inactive) and 0.816% (inactive)
NCCc1ccn[nH]1	7.65% (inactive)
CC1(O)C(O)C(CO)OC1n1ccc(N)nc1=O (stereo unspecified)	27.1% (inactive)
Cn1ncc(Cl)c1-c1cc(C(=O)N[C@H](CN)Cc2ccc(F)c(F)c2)oc1Cl	-80% (active)
COCC(=O)O[C@]1(CCN(C)CCCc2nc3ccccc3[nH]2)CCc2cc(F)ccc2[C@@H]1C(C)C	-74.4% (active) and -72.6% (active)
COc1cc(-c2ccc(=O)[nH]n2)ccc1OC(F)F	-98.8% (active) and -89.5% (active)
O=C(c1ccc2nccnc2c1)N1CCCCC1	3.08% (inactive)
CC(C)n1nc(-c2ccc3oc(N)nc3c2)c2c(N)ncnc21	-74.3% (active)
COc1ccccc1N1CCN(CC(C(=O)NC(C)(C)C)c2ccccc2)CC1 (stereo unspecified)	6.24% (inactive)
